Source: PubChem BioAssay (NCI)
About 79,000 compounds went through this panel and 15% of them were active in at least one assay; those are over-represented in the sample as a whole. Rule as the data show it: active = growth inhibition above about 70%; inactive = the rest.

How the values were obtained:
[1] = NCI Yeast Anticancer Drug Screen. Data for the rad50 strain (AID 155);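 also: 0% = growth of vehicle-only cultures of the same strain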; conditions: S. cerevisiae rad50 strain growth inhibition; at 50.0 µM; active compounds read high
Method in brief: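 Compounds were tested on a yeast strain with an engineered DNA damage repair alteration; the reported value is growth inhibition normalised to vehicle treatment.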

[2] = NCI Yeast Anticancer Drug Screen. Data for the mec2-1 strain (AID 157); conditions: S. cerevisiae mec2-1 strain, at 50.0 µM, active compounds read high
Method in brief: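 Test agents were screened against the mec2-1 yeast strain, with defined DNA repair or cell cycle alteration. Growth was scored as inhibition against vehicle-only controls.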

[3] = NCI Yeast Anticancer Drug Screen. Data for the sgs1 mgt1 strain (AID 161);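 also: 0% = growth of cultures given vehicle only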; conditions: S. cerevisiae sgs1 mgt1 strain, at 50.0 µM, active compounds read high
Method in brief: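 Read-out: growth inhibition vs vehicle controls. Cells: mutant yeast strain deficient in DNA damage repair.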

[4] = NCI Yeast Anticancer Drug Screen. Data for the cln2 rad14 strain (AID 165);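 also: 0% = growth equal to vehicle treated cultures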; conditions: S. cerevisiae cln2 rad14 strain, at 50.0 µM, active compounds read high
Method in brief: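 Growth of compound-exposed yeast (cln2 rad14 genotype) measured and expressed as inhibition relative to vehicle.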

[5] = NCI Yeast Anticancer Drug Screen. Data for the bub3 strain (AID 167); conditions: S. cerevisiae bub3 mutant strain, at 50.0 µM, active compounds read high
Method in brief: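 Growth of a checkpoint-deficient yeast mutant is measured after compound exposure. Values represent inhibition relative to vehicle.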

[6] = NCI Yeast Anticancer Drug Screen. Data for the mlh1 rad18 strain (AID 175); conditions: S. cerevisiae mlh1 rad18 strain growth inhibition; at 50.0 µM; active compounds read high
Method in brief: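 In this whole-cell yeast screen, a strain with altered DNA damage repair is challenged with compound, and its growth is measured against matched vehicle-treated controls.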

Measured: growth inhibition

COc1cc(NCCC(=O)O)c2ncccc2c1
inactive: [1] -25.1% | [2] -19.2% | [3] -41.9% | [4] -18.8% | [5] -24.2% | [6] 0.7%

CC(=O)NC(Cc1ccccc1)C(=O)Nc1ccccc1C (stereo not given)
inactive: [1] 9.1% | [2] -18.3% | [3] 14.8% | [4] 10.6% | [5] 7.75% | [6] 7.35%

Cc1c2cc3c(c1O)C(=O)CC(O3)c1ccc(O)c(c1)-c1cccc(c1O)C(=O)OCC1OC(O2)C(O)C(O)C1O (stereo not given)
inactive: [1] 51.2% | [2] 54.4% | [3] 32% | [4] 34.5% | [5] 39.6% | [6] 30.1%

CCC(=O)C1(CCCN(C)C)c2ccccc2Sc2ccccc21
inactive: [1] -14.3% | [2] 2.45% | [3] -8.6% | [4] -38.1% | [5] -2.35% | [6] 4.6%

CCOC(=O)C(C(=O)CC)C(=O)OCC
inactive: [1] 14.3% | [2] 11.3% | [3] 16.2% | [4] 7.65% | [5] 14.2% | [6] 13.4%

COc1ccc2[nH]c3c(C)c4c(c(C)c3c2c1)CN(C)CC4
inactive: [1] 3.7% | [2] 4.95% | [3] -17.2% | [4] -1.25% | [5] -7.6% | [6] -5.85%

COC(=O)C1(C(=O)OC)CC(=O)c2c(OC(=O)c3cccc(OC)c3C#N)ccc(OC(=O)c3cccc(OC)c3C#N)c2C1
inactive: [1] 1.05% | [2] 3.95% | [3] -11.5% | [4] -4.35% | [5] 0.05% | [6] 16.9%

Cc1ccccc1C(=O)Oc1ccccc1Cl
inactive: [1] 12% | [2] 17.7% | [3] -6.2% | [4] 4.25% | [5] 13.2% | [6] 11.3%

COc1ccc(O)c(C(=O)O)c1
inactive: [1] -20.2% | [2] -12.3% | [3] -7.55% | [4] 12.6% | [5] -3.35% | [6] 2.15%

O=[N+]([O-])c1ccc(Nc2ccccc2)nc1
inactive: [1] -22.7% | [2] -35.5% | [3] 7.35% | [4] 2.7% | [5] -5.5% | [6] -5.05%

Cc1c2c(cc3c(=O)ccn(CCN(C)C)c13)c(=O)ccn2CCN(C)C
inactive: [1] -71.1% | [2] -22.8% | [3] -11.8% | [4] 14.3% | [5] -20.4% | [6] -16.4%

COc1cccc(C=NC23CC4CC(CC(C4)C2)C3)c1
inactive: [1] -22.2% | [2] -3.15% | [3] 3.65% | [4] -0.9% | [5] 6.85% | [6] -6.8%

COc1ccc(/C=C/c2c([N+](=O)[O-])c(=O)n(C)c(=O)n2C)cc1
inactive: [1] -14.7% | [2] 0.95% | [3] -3.1% | [4] 16.1% | [5] 2.65% | [6] -10.2%

Nc1cccc2c([N+](=O)[O-])cccc12
inactive: [1] 62.7% | [2] 34.4% | [3] 62.8% | [4] 31.2% | [5] 17% | [6] 60.2%

Cc1ccc(/C(O)=C/c2nc3ccc([N+](=O)[O-])cc3nc2/C=C(\O)c2ccc(C)cc2)cc1
inactive: [1] 13.8% | [2] -3.45% | [3] -23.1% | [4] -28.6% | [5] -19.2% | [6] -14%

CCOc1ccccc1NC(=O)CC1Sc2ccccc2NC1=O (stereo not given)
inactive: [1] 24.5% | [2] -14.7% | [3] 15.3% | [4] 2.55% | [5] 3.85% | [6] 21.5%

COc1ccc(C2=NOC(c3ccc(OC)cc3)C2)cc1 (stereo not given)
inactive: [1] -6.85% | [2] -18.3% | [3] -7.25% | [4] -13.8% | [5] 6.05% | [6] 9.55%

CCC(C)OC(=S)S.[Cu+2] (stereo not given)
inactive: [1] -23.6% | [2] 19.4% | [3] -0.85% | [4] -4.8% | [5] -76.5% | [6] -44.9%

Cc1cccc2c1NC(=O)C2=O
inactive: [1] 21.6% | [2] 8.4% | [3] -2.8% | [4] 15.7% | [5] -0.65% | [6] 13.5%

CCCNc1nc(Cl)nc2c1cnn2C
inactive: [1] 7.6% | [2] -8.4% | [3] 9.5% | [4] 1.25% | [5] 14.4% | [6] 6.95%
